The source of these data is PubChem BioAssay (NCI).

About 83,000 compounds went through this panel and 20% of them were active in at least one assay; those are over-represented in the sample as a whole.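 Single-dose data. Exposure time 48 hours. Values below 10 considered active.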 Values without a mark were called inactive. The source made the active and inactive calls.

What all share (assay): NCI-60 one-dose screen, 48 h (100 = growth as untreated, 0 = no growth, -100 = all killed)
Experiment [1] relates to NCI-H226 lung. To be noted: 10 µM unless noted.
In experiment [2] the test system is NCI-H322M lung. The settings on record: 10 µM unless noted.
Experiment [3] concerns HOP-62 NSCLC. The settings on record: 10 µM unless noted.
Experiment [4] has as its system NCI-H460 lung. The settings on record: 10 µM unless noted.
Experiment [5] deals with HOP-92 NSCLC. The settings on record: 10 µM.
Experiment [6] deals with NCI-H522 lung. The settings on record: 10 µM unless noted.
The subject of experiment [7] is A549/ATCC NSCLC. To be noted: 10 µM unless noted.
For experiment [8], the system named is 786-0 renal. To be noted: 10 µM unless noted.
Experiment [9] deals with COLO 205 colon. To be noted: 10 µM unless noted.
In experiment [10] the test system is DU-145 prostate. To be noted: 10 µM unless noted.
The subject of experiment [11] is K-562 leukemia. The settings on record: 10 µM unless noted.
Experiment [12] has as its system MALME-3M melanoma. The settings on record: 10 µM unless noted.
Experiment [13] relates to MDA-MB-231 breast. The settings on record: 10 µM unless noted.
Experiment [14] deals with RXF 393 renal. The settings on record: 10 µM unless noted.
For experiment [15], the system named is SF-268 CNS. The settings on record: 10 µM unless noted.
Experiment [16] has as its system SF-295 CNS. The settings on record: 10 µM unless noted.
For experiment [17], the system named is SF-539 CNS. To be noted: 10 µM unless noted.
In experiment [18] the test system is UACC-257 melanoma. The settings on record: 10 µM unless noted.
For experiment [19], the system named is M14 melanoma. To be noted: 10 µM unless noted.
For experiment [20], the system named is NCI-H23 lung. To be noted: 10 µM unless noted.

For the compound `COc1ccc2c(c1)c(-c1cc(N)n3nc(-c4cn(C)c5ccc(OC)cc45)cc3n1)cn2C`, the growth in [1] is 126%; in experiment [2], 101%; in [3], 103%; in experiment [4], -64.3% (active); in experiment [5] it was 86.8%; in [6] it was 109%. Also, the growth is 46.1% in experiment [7]; 91.9% in experiment [8]; 123% in [9]; 93.1% in experiment [10]; -16.6% (active) in experiment [11]; 98% in [12]. The growth was 78.4% in experiment [13]; 128% in [14]; 109% in [15]; 98.9% in [16]; 94.9% in experiment [17]; 110% in experiment [18]. For the same compound, in experiment [19], the growth was 111%.
`O=c1[nH]c2ccccc2cc1CSc1ccccc1Nc1nccc(-c2ccc(Cl)cc2)n1`: the growth in experiment [1] is 94.1%; in experiment [2] it was 94.1%; in experiment [3] it was 95.6%; in experiment [4], 97.5%; in experiment [5], 83.5%; in experiment [6] it was 97.4%. Moreover, the growth in [7] is 95.4%; in [8] it was 101%; in experiment [9] it was 125%; in experiment [10], 102%; in experiment [11], 94.7%; in experiment [12], 86.1%. In addition, the growth was 84.5% in experiment [13]; 93.5% in experiment [14]; 94.6% in experiment [15]; 95.5% in experiment [16]; 82.7% in experiment [17]; 104% in experiment [18]. The growth in experiment [19] was 108%.
Regarding `CCCSc1nc(Nc2ccc(/C(C)=N\NC(N)=S)cc2)c(C#N)c(-c2ccccc2)n1`, the growth was 49.4% in experiment [1]; 84.3% in experiment [2]; 84.2% in experiment [3]; 32.7% in [4]; -8.02% (active) in experiment [5]; 85.2% in [6]. Further, the growth was 43.7% in experiment [7]; 60.3% in [8]; 79.9% in experiment [9]; 66.3% in experiment [10]; 56.5% in experiment [11]; 97.9% in [12]. Also, the growth in experiment [13] was 72.9%; in experiment [14], -4.63% (active); in experiment [15] it was 103%; in experiment [16], 51.8%; in experiment [17] it was 36.4%; in experiment [18], 105%.
`COc1cc(OC)c(S(N)(=O)=O)cc1C(C)=O`: the growth in [20] is 106%; in experiment [1], 103%; in experiment [2], 109%; in experiment [3] it was 113%; in experiment [4], 107%; in experiment [7], 104%. Further, the growth in experiment [8] is 101%; in experiment [9] it was 119%; in experiment [10], 108%; in experiment [12], 109%; in experiment [13] it was 101%; in experiment [14], 121%. The growth in experiment [15] was 104%; in experiment [16] it was 100%; in [17], 101%; in experiment [18], 102%; in experiment [19], 109%.
Consider `Nc1cc(-c2c[nH]c3ccc(Br)cc23)nc2cc(-c3c[nH]c4ccc(Br)cc34)nn12`, for which the growth was 55.3% in experiment [1]; 39.8% in experiment [2]; 40% in experiment [3]; -24.8% (active) in experiment [4]; -12.1% (active) in experiment [5]; -64% (active) in experiment [6]. Besides, the growth was 17.7% in experiment [7]; -50.3% (active) in [8]; -50.5% (active) in [9]; 24.2% in experiment [10]; 1.82% (active) in [11]; 45.6% in experiment [12]. Besides, the growth in [13] was 7.95% (active); in experiment [14], 28.4%; in [15], 27.8%; in [16] it was 6.52% (active); in experiment [17] it was -4.74% (active); in [18], 65%. For the same compound, the growth in experiment [19] was -52.1% (active).
In the case of `CC(=O)O[C@@H]1C(=O)N(c2cnccn2)[C@H]1c1ccccc1[N+](=O)[O-]`, the growth in experiment [1] is 39.3%; in experiment [2] it was 36.6%; in [3], 41.5%; in experiment [4], -5.1% (active); in [5], 9.48% (active); in experiment [6], -45.7% (active). The growth in [7] was 14.4%; in experiment [8], 14.7%; in [9], 20.9%; in experiment [10], 2.33% (active); in experiment [11], 9.97% (active); in experiment [12] it was 51.8%. The growth is 22.4% in [13]; 62.9% in [14]; 19.4% in experiment [15]; 23.9% in experiment [16]; -32.5% (active) in experiment [17]; 44.7% in experiment [18]. Also, the growth in [19] was -2.82% (active).
Regarding `COc1cccc(N2CCN(c3ncnc4c3[nH]c3ccc(F)cc34)C[C@H]2C)c1`, the growth in experiment [1] is 33.5%; in experiment [2], 89.6%; in [3] it was 56.6%; in [4] it was 66.3%; in experiment [5], 53.3%; in experiment [6] it was 33.1%. The growth is 61% in experiment [7]; 71.4% in [8]; 61.4% in [9]; 81.5% in experiment [10]; 26.6% in [11]; 48.2% in experiment [12]. For the same compound, the growth in experiment [13] is 64.3%; in [14], 88%; in experiment [15], 84.5%; in [16], 31.8%; in experiment [17] it was 69.6%; in experiment [18], 15.4%. Further, the growth in experiment [19] was 41.7%.
Consider `CN1CCN(Cc2ccc(NC(=O)c3cncc(C#Cc4cnc5ccc(N6CCN(C)CC6)nn45)c3)cc2C(F)(F)F)CC1`, for which the growth in experiment [1] was 28%; in experiment [2], 35.5%; in experiment [3], 28.8%; in [4], -82.4% (active); in experiment [5] it was -16.1% (active); in experiment [6], 82.1%. In addition, the growth in experiment [8] was -84.6% (active); in experiment [9], 38.9%; in experiment [10] it was -94.2% (active); in experiment [11], -59% (active); in [12], 68.3%; in [13], -66.7% (active). The growth in experiment [14] was -89.9% (active); in experiment [15] it was -50.7% (active); in experiment [16], -78.4% (active); in [17], -98% (active); in [18], 101%; in experiment [19], -45.8% (active).
For the compound `CC(C)(C)c1ccc(CC(=O)Nc2sc3c(c2C(N)=O)CCC(=O)C3)cc1`, the growth was 7.26% (active) in experiment [20]; 11.4% in [1]; 44% in experiment [2]; 30.5% in experiment [3]; 6.79% (active) in experiment [4]; 17.1% in experiment [7]. Moreover, the growth in experiment [8] is 29.1%; in experiment [9] it was -34.4% (active); in [10], 26.4%; in [13], -20.2% (active); in [14] it was -12.5% (active); in experiment [15], 26%. Moreover, the growth in [16] is 10.1%; in experiment [17] it was -36.4% (active); in experiment [18], -10.8% (active); in [19] it was 7.16% (active).
Turning to `COc1cc(OC)cc(C(=O)Nc2cccc(C#Cc3cccc4[nH]nc(N)c34)c2)c1`, the growth in experiment [1] was 30.8%; in [2] it was 53.6%; in experiment [3], 39%; in experiment [4], 13%; in experiment [5], 43%; in experiment [6], 2.45% (active). The growth in experiment [7] was 33.7%; in [8], 46.5%; in experiment [9], 6.38% (active); in experiment [10], 28.6%; in [11], 8.84% (active); in [12], 40.5%. Moreover, the growth is 19.1% in experiment [13]; -19.4% (active) in experiment [14]; 33% in experiment [15]; 27.5% in experiment [16]; -63.9% (active) in [17]; 53.4% in [18]. The growth in experiment [19] was -2.56% (active).
Turning to `CC(=O)c1ccc(Nc2nc(SCC(C)C)nc(-c3ccc(F)cc3)c2C#N)cc1`, the growth in [1] was 114%; in experiment [2] it was 116%; in [3], 116%; in experiment [4] it was 109%; in [5], 118%; in experiment [6] it was 103%. Moreover, the growth in experiment [7] is 109%; in experiment [8], 105%; in experiment [9], 115%; in experiment [10], 113%; in experiment [11], 106%; in [12] it was 114%. Besides, the growth in [13] is 106%; in experiment [14], 118%; in experiment [15] it was 114%; in experiment [16] it was 118%; in experiment [17], 105%; in experiment [18], 106%. For the same compound, in experiment [19], the growth is 115%.
Take `O=C(CSc1nc2ccccc2c(=O)n1-c1ccccc1)Nc1ccc(-c2nc3ccc([N+](=O)[O-])cc3[nH]2)cc1`: the growth in [1] was 82%; in [2] it was 97.8%; in experiment [3], 99.1%; in [4] it was 63.5%; in experiment [5], 99.1%; in experiment [6], 75.2%. Besides, the growth in [7] was 93.4%; in experiment [8], 95.2%; in experiment [9], 110%; in [10], 84.2%; in [11], 42.7%; in experiment [12] it was 71.1%. Besides, the growth in experiment [13] was 76.8%; in experiment [14], 64.5%; in experiment [15], 76.2%; in [16], 103%; in [17] it was 78.2%; in [18], 95.8%. Besides, the growth in experiment [19] is 93.3%.
On to `Cc1ccc(-c2cc3nc(C(Cl)Cl)nc(C)n3n2)cc1`, for which the growth in [1] was 94.6%; in [2] it was 101%; in experiment [3], 92.1%; in experiment [4], 95.1%; in experiment [5], 110%; in experiment [6], 104%. The growth in experiment [7] was 108%; in experiment [8], 104%; in experiment [9], 115%; in experiment [10], 96.8%; in [11], 112%; in experiment [12], 105%. The growth in [13] is 87%; in experiment [14], 118%; in experiment [15], 106%; in [16] it was 108%; in [17] it was 97.8%; in experiment [18], 112%.
